Assay outcomes deposited in PubChem BioAssay by several laboratories.
APP transl inh – APP translation inhibition; SH-SY5Y APP 5'UTR-luciferase reporter, luminescence; inhibition, % at 2 µM; 190,000 compounds, 0.82% hits; AID 1285;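 active = inhibition above a set limit, derived from the sample mean plus 3 SD, cut at about 45% in these data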
aSyn UTR inh – MLPCN primary screen, SNCA 5' untranslated region; alpha-synuclein 5'UTR reporter, inhibitor activity; inhibition, % (tested at 7.5 µM); 300,000 compounds, 0.82% hits; in the data active = inhibition above about 60%;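 also: H4 neuroglioblastoma cells stably carrying SNCA 5'UTR luciferase fusion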
Ba/F3 V617F tox – lowers viability of Ba/F3 cells expressing EpoR and JAK2V617F; inhibition, % at 5.6 µM; ATP luminescence; 220,000 compounds, 1.1% hits;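 active = inhibition above the campaign mean plus 3 SD over all tested compounds, cut at about 24% in these data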;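 also: cytokine-independent growth of Ba/F3 cells driven by EpoR plus mutant JAK2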
KLF5 inh – inhibitors of KLF5 expression | DLD-1 KLF5 promoter-luciferase reporter, luminescence | inhibition, % at 5 µM | AID 1700 | 290,000 compounds, 0.23% hits;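 active = inhibition above a per-plate limit of that plate's mean compound inhibition plus 3 SD, cut at about 60% in these data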;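 also: higher means less KLF5 promoter-driven luciferase light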
IEC-6 cytotox – IEC-6 cytotoxicity, counter-screen for KLF5 inhibitors; inhibition, % at 5 µM; luminescence viability; 290,000 compounds, 0.78% hits
BaF3 parental – reduces parental Ba/F3 cell viability, JAK2V617F counter-screen; CellTiter-Glo ATP luminescence; inhibition, % at 5.6 µM; 220,000 compounds, 1.1% hits; AID 1486;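 active = inhibition above a per-campaign cutoff, the mean inhibition of all tested compounds plus 3 SD, cut at about 27% in these data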
IEC-6 cytotox cf – confirmation of cytotoxic compounds in rat IEC-6 intestinal epithelial cells | shares compounds with IEC-6 cytotox | IEC-6 rat intestinal epithelial viability, luminescence | inhibition, % at 5 µM | 1,900 compounds, 63% hits | AID 1907
Hits are given with their value; 0 = inactive; - = no result shown. Compounds with a hit are over-represented: about 2.2% of the library has one in this group of screens. Rule as the data show it, unless noted: active = inhibition above about 22%; inactive = the rest.

SMILES	APP transl inh	aSyn UTR inh	Ba/F3 V617F tox	KLF5 inh	IEC-6 cytotox	BaF3 parental	IEC-6 cytotox cf
Cc1ccc(-c2ocnc2C(=O)Nc2ccccc2NC(=O)c2ccccn2)cc1	-	0	-	0	27	-	0
CC(C)[C@H]1C=C(C(=O)O)O[C@@H](OCCCCO)C1	-	0	-	-	-	-	-
C=CCOc1cccc(/C=N/NC(=O)CN2CCCCC2)c1	-	0	-	0	0	-	-
Cc1ccc(C)c(OCCC(=O)OC(C)C(=O)Nc2c(C)n(C)n(-c3ccccc3)c2=O)c1 (stereo unspecified)	-	0	-	-	-	-	-
COc1ccccc1OP(=O)(O)Oc1ccccc1OC	0	0	0	0	0	0	-
CC(C)c1ccc(NC(=S)N2CCCC(c3ccc(F)cc3)=N2)cc1	-	0	0	0	0	0	-
CC(C)C(=O)c1cn(CC(=O)NCc2ccco2)c2ccccc12	0	0	0	0	0	0	-
C=CCn1c(=O)c(C(=O)Nc2ccccc2S(N)(=O)=O)c(O)c2ccccc21	0	0	0	0	0	0	-
Cc1onc(-c2ccccc2Cl)c1C(=O)Oc1cccc2cccnc12	0	0	0	0	0	0	-
COc1c(/C=N/Nc2ccc(C(=O)O)cc2)c(CCN(C)C(C)=O)cc2c1OCO2	-	0	0	0	0	0	-
Cc1ccc(C(=O)c2cc([N+](=O)[O-])ccc2N2CCCCC2)cc1	-	81.1	79.5	0	88.9	76.4	65.2
O=C(Nc1ccc(Br)cn1)c1ccc(Br)s1	-	0	-	0	28	-	0
CNC[C@@H](Cc1ccccc1)NC[C@@H](CC1CCCCC1)NCCCc1ccccc1	-	125	-	0	102	-	71
CCOC(=O)N=Nc1c2ccccc2c2nc3no[nH]c3nc12	94	119	0	0	100	0	102
COc1ccc(C2N=C(N)N=C(N)N2c2ccc(C)cc2)cc1 (stereo unspecified)	0	0	0	0	0	0	-
COc1cccc(N2C(N)=NC(N)=NC2(C)C)c1	0	95.9	94.5	0	54.1	92.9	41.8
CC(C)c1ccc2c(c1)[C@H]1OCC[C@H]1[C@@H](c1cccs1)N2	86	0	41	0	26	54	66
COc1nnc(-c2ccc(C)cc2)c2ccccc12	-	0	-	0	0	-	-
O=C(CN1C(=O)/C(=C\C=C\c2ccccc2)SC1=S)Nc1ccc(F)cc1	0	0	0	0	0	0	-
CCOc1cccc(C(=O)NNC(=O)CCC(=O)O)c1	0	0	0	0	0	0	-
CCOC(=O)c1cccc(NC(=O)C2CCCN(c3nnc(N4CCCC4=O)s3)C2)c1 (stereo unspecified)	-	0	-	0	0	-	-
CCn1cc(C(=O)NCC(OC)OC)c(=O)c2cc(S(=O)(=O)N3CCC(C)CC3)ccc21	-	0	-	0	32	-	25
CCOc1cc(/C=N/N=C(N)N)ccc1OCc1ccc(Cl)cc1	0	0	0	0	0	0	-
O=C1CC2(CCN(C(=O)c3ccccc3Cl)CC2)Oc2ccccc21	-	0	-	-	-	-	-
CC[N+](CC)(CC#Cc1ccccc1)CC(=O)c1ccc(Cl)cc1	0	0	0	0	0	0	-
SMILES	APP transl inh	aSyn UTR inh	Ba/F3 V617F tox	KLF5 inh	IEC-6 cytotox	BaF3 parental	IEC-6 cytotox cf
CC(=O)/C(C#N)=C1\NC(=O)C(Cc2ccccc2C)S1 (stereo unspecified)	-	0	0	0	70.9	0	46.6
C/C(=N/Nc1ccc([N+](=O)[O-])cc1)c1ccc(C)cc1C	0	0	0	0	0	0	-
CC(=O)N1CCc2c(sc(NC(=O)c3ccc([N+](=O)[O-])o3)c2C#N)C1	62	0	0	0	61	32	63
Cc1ccc(C(=O)C[n+]2cc(Br)cc(Br)c2)cc1[N+](=O)[O-]	0	0	0	0	0	0	-
CN1CCN(c2ccc([N+](=O)[O-])cc2C(=O)c2ccc(Cl)cc2)CC1	0	0	0	0	49.2	0	50.0
CN(C)C(=O)CN1CCN(Cc2cn(C)nc2-c2ccc3c(c2)OCCO3)CC1	0	0	0	0	0	0	-
Brc1ccc(CSc2nnc(-c3ccccn3)n2Cc2ccco2)cc1	0	0	0	0	28.4	0	0
N=c1c(C(=O)NCC2CCCO2)cc2c(=O)n3ccccc3nc2n1Cc1ccccc1 (stereo unspecified)	-	0	-	0	0	-	-
Cc1ccc(-c2ccnc3c(Br)c(C)nn23)cc1	-	0	-	0	28	-	0
Cc1ccc(C(=O)Sc2cccccc2=O)cc1	-	0	-	0	99	-	101
COc1ccc(C(=O)Nc2ccc(C(=O)N3CCCCC3C)cc2)c(OC)c1OC (stereo unspecified)	-	0	-	0	0	-	-
CN1C(=O)NC(NC(=O)c2ccco2)(C(F)(F)F)C1=O (stereo unspecified)	0	0	0	0	0	0	-
CCOc1cc(CNc2ccc3c(c2)OCCO3)cc(Br)c1OC	93.7	95.4	71.7	0	82.3	73.2	60.5
Clc1ccc2nc(COc3ccccc3)[nH]c2c1	-	0	-	0	27	-	0
Cc1ccc(NC2CCCN(C(=O)CSc3ccncc3)C2)cc1C (stereo unspecified)	-	0	-	0	0	-	-
CCCNC(=O)c1ccccc1NC(=O)c1ccc2c(c1)NC(=O)C(C)S2 (stereo unspecified)	-	0	-	0	41.5	-	0
O=C(Oc1c(CN2CCOCC2)cc(Cl)c2cccnc12)c1ccccc1Br	-	0	0	0	24	0	0
CCOC(=O)/C(C#N)=C/C1=C(N2CCOCC2)CC(C)(C)OC1	-	0	0	0	0	0	-
CC(=O)N(C1=C(N2CCOCC2)C(=O)c2ccccc2C1=O)c1ccc(C(=O)O)cc1	-	0	0	0	0	0	-
CCOC(=O)C(Cc1ccccc1)NC(=O)CCc1nnc2ccc(N3CCCC3)nn12 (stereo unspecified)	-	0	-	0	0	-	-
CN1CCN(Cc2cc(Cl)c3cccnc3c2OC(=O)c2cccs2)CC1	0	0	0	0	0	0	-
O=C(NCc1cccnc1)c1ccc(NC(=O)c2ccco2)cc1	0	0	0	0	0	0	-
Cc1ccc2nc(N/C(=N/S(=O)(=O)c3ccc(F)cc3F)c3ccccc3)sc2c1	0	0	0	0	22	0	0
Cn1c2ccccc2c2nnc(SCC(N)=O)nc21	-	0	-	0	0	-	-
NNC(=O)/C(=C\c1ccco1)NC(=O)c1ccco1	-	0	-	0	70.2	-	0
OCC1(CO)COC(CCc2ccccc2)=N1	-	0	-	0	0	-	-
COc1ccc(N2CCN(C(=O)c3ccccc3NC(=O)c3ccccc3)CC2)cc1	-	0	-	0	0	-	-
CSc1nnc2c3ccccc3n(CCc3ccccc3)c2n1	0	0	0	0	46.0	0	41.6
FC(F)(F)c1cccc(-c2nc3nc(Cl)c(Cl)nc3[nH]2)c1	-	0	0	0	31	0	39
Cc1nc2c3cc(Cl)ccc3n(CCN3CCCCC3)c2s1	0	0	0	0	41.4	35.6	0
